Data reported in PubChem BioAssay AID504467 (National Center for Advancing Translational Sciences (NCATS), 2011).
Out of some 330,000 compounds screened, about 7,700 (2.3%) were called active. Not shown: some 26% with an inconclusive outcome. What follows is part of a selection rich in actives, with near analogues and random picks from the rest. A number with no mark means an inactive call. Calls follow the shape of the dose curve; as a rule, active = well fitted inhibition curve with a large enough effect; inconclusive = small, poorly fitted or top-dose-only effect, or effect the other way; inactive = flat fitted curve, though single readings scatter.

test: qHTS screen for small molecules that inhibit ELG1-dependent DNA repair in human embryonic kidney (HEK293T) cells expressing luciferase-tagged ELG1; conditions: HEK293T ELG1-luciferase reporter, luminescence, 16 h, DNA damage induced by 5-fluorouridine; series mostly up to 46.1 µM; activity change, negative = inhibition: at the top concentration; also: nearly all actives have a fitted effect of over 55% in size
Method in brief: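 Luminescence from the luciferase reporter, measured 30 min after ONE-Glo reagent at room temperature, was the read-out. Beforehand, 2,000 cells per well were exposed for 16 hr at 37 °C to 5-fluorouridine together with compound or vehicle.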
% is scaled to controls: 0 for no effect and ±100 for the full control effect; potency is read from the fitted curve at half-maximal effect.

Row | SMILES | activity change, negative = inhibition | Potency
1 | N#Cc1c(NC(=O)CSc2nc3ccccc3c(=O)n2Cc2ccco2)sc2c1CCCC2 | -11.7% | 
2 | CCCN(CC(=O)Nc1ccccc1C)C(=O)c1ccc2[nH]c3c(c2c1)CC(C)CC3 (stereo not drawn) |  | 9.2 µM (active)
3 | Cc1ccc(NC(=O)CCC(=O)N2CCC(c3ccccc3)=N2)cc1S(=O)(=O)N1CCCCC1 | 18.5% | 
4 | Cn1c(SCC(=O)N/N=C/c2ccc(O)c(O)c2)nc2ccccc21 | -9.45% | 
5 | COc1cccc(NC(=O)CCc2nnc3ccc(N4CCC(C)CC4)nn23)c1 | -10.8% | 
6 | COc1ccc(-c2noc(C(C)NS(=O)(=O)c3ccc(NC(C)=O)cc3)n2)cc1 (stereo not drawn) | -13.9% | 
7 | CC1CCCCN1S(=O)(=O)CCNC(=O)c1ccccc1 (stereo not drawn) | 10.3% | 
8 | O=C1COc2ccc(C(=O)COC(=O)c3cccnc3Cl)cc2N1 | 2.41% | 
9 | COc1cccc(OC)c1C(=O)OCC(=O)/C(C#N)=C(\C)N | 9.16% | 
10 | O=C(COC(=O)c1ccc([N+](=O)[O-])o1)NC12CC3CC(CC(C3)C1)C2 | 9.39% | 
11 | CC1CC(C)CN(CCCNC(=O)c2csc3c2CCCCC3)C1 (stereo not drawn) | -3.73% | 
12 | O=C(NCCc1ccco1)C(=O)NCCC1CCCCN1S(=O)(=O)c1ccccc1 (stereo not drawn) | -2.12% | 
13 | COc1ccc(-c2cc(C(=O)NCCCN3CCCC3=O)c3ccccc3n2)cc1OC |  | 20.6 µM (active)
14 | COc1ccccc1C(=O)N(Cc1ccc(C)o1)C1CCS(=O)(=O)C1 (stereo not drawn) | 6.35% | 
15 | COc1cccc(NC(=O)C2CCCN(c3ncnc4c3nc3n4CCCCC3)C2)c1 (stereo not drawn) |  | 14.6 µM (active)
16 | C/C(N)=C(/C#N)C(=O)COC(=O)c1cc(-c2ccccc2)nc2ccc(Br)cc12 | 6.28% | 
17 | CC(C)=CCCC(C)CN1CCC(n2nccc2NC(=O)c2ccccc2)CC1 (stereo not drawn) | -2.86% | 
18 | Cc1ccc2c(c1)C1CN(C)CCC1N2S(=O)(=O)c1cccc(F)c1 (stereo not drawn) | 10.5% | 
19 | CNC[C@H](CC1CCCCC1)NC[C@H](NCCC1CCCC1)[C@H](C)O | 16.8% | 
20 | Cc1cc(C)n(-c2nc(C(F)(F)F)nc3ccccc23)n1 | -2.14% | 
21 | CCCN(CCC)c1ccc(C(O)c2nnc(-c3ccccc3)o2)cc1 (stereo not drawn) |  | 20.6 µM (active)
22 | CCN1C(=O)[C@@H]2[C@@H](c3ccc(-c4ccc(OC)cc4)c(OC)c3)N3CCC[C@@]3(C(=O)OC)[C@@H]2C1=O | 9.25% | 
23 | Cc1ccc2c(CN3CCN(S(=O)(=O)c4ccccc4C(F)(F)F)CC3)cc(=O)oc2c1 |  | 17.8 µM (active)
24 | N#Cc1ccccc1S(=O)(=O)N1CCN(Cc2c(O)ccc3ccccc23)CC1 | -3.58% | 

Row | SMILES | activity change, negative = inhibition | Potency
25 | CCOC(=O)C1CCCN(C(=O)c2ccc(C)c(S(=O)(=O)N3CCCCC3)c2)C1 (stereo not drawn) | -20.4% | 
26 | COc1cccc(CNC(=O)C2CCCN(c3ncnc4c3nc3n4CCCCC3)C2)c1 (stereo not drawn) |  | 18.3 µM (active)
27 | Cc1ccc(C(=O)CN2C(=O)NC3(CCc4ccccc43)C2=O)c(C)c1 (stereo not drawn) | 17.4% | 
28 | O=C(NNS(=O)(=O)c1ccc([N+](=O)[O-])cc1)C1CCCCC1 | -10.3% | 
29 | CCn1c(SCC(=O)Nc2ccc(C)cc2)nc2nc3c(cc2c1=O)CCCC3 |  | 18.4 µM (active)
30 | Cc1ccc(C)c(N2CCN(C(=O)CCCn3c(=O)c4cccn4c4cccnc43)CC2)c1 |  | 18.3 µM (active)
31 | CC(Oc1cc2oc(=O)c3c(c2cc1Cl)CCCC3)C(=O)NCc1ccncc1 (stereo not drawn) | -16.7% | 
32 | CCC1(C)NC(=O)N(CC(=O)N2CCN(c3cccc(Cl)c3)CC2)C1=O (stereo not drawn) | -7.61% | 
33 | Cc1ccccc1N1CCN(C2CCCN(C(=O)c3ocnc3C)C2)CC1 (stereo not drawn) | -1.3% | 
34 | NC(=O)Nc1ccc(C(=O)OCC(=O)NC2CCCc3ccccc32)cc1 (stereo not drawn) | 3.15% | 
35 | Cc1ccc(/C=C2/SC(=S)N(CCC(=O)NCCCN3CCOCC3)C2=O)cc1 | 3.39% | 
36 | CC(=O)NCc1ccc(-c2csc(NC(=O)CCCc3nc4ccccc4c(=O)[nH]3)n2)cc1 | -16.2% | 
37 | O=C1COc2ccc(C(=O)COC(=O)c3ccccc3Cl)cc2N1 | -6.7% | 
38 | O=C(Cc1ccccc1Cl)N1CCN(c2ccccn2)CC1 | -17.5% | 
39 | O=c1oc(-c2ccccc2NS(=O)(=O)c2ccc(Cl)cc2)nc2ccccc12 |  | 14.6 µM (active)
40 | COc1ccc(-c2nn(-c3ccccc3)cc2/C=N/Nc2ccccn2)cc1OC |  | 14.6 µM (active)
41 | O=C(/C=C/c1cn(-c2ccccc2)nc1-c1ccc2c(c1)OCCO2)NCCCN1CCOCC1 | -6.31% | 
42 | CCCc1cc(=O)[nH]c(SCC(=O)Nc2sc3c(c2C#N)CCCC3)n1 | 2.43% | 
43 | CC(=O)c1ccc(S(=O)(=O)N(C)CCCC(=O)N(C)Cc2ccccc2F)cc1 | -16.6% | 
44 | Cc1ncoc1C(=O)N1CCCC(C(=O)c2ccc3c4c(cccc24)CC3)C1 (stereo not drawn) |  | 16.4 µM (active)
45 | CCN(CC)C(=O)[C@H]1CC(CC(=O)NCc2ccco2)C(=O)N2CCc3c([nH]c4ccccc34)[C@]12C (stereo partly drawn) | 3.39% | 
46 | O=C(Nc1nnc(-c2ccco2)o1)c1ccc(S(=O)(=O)N2CCOCC2)cc1 | -19.6% | 
47 | COc1cc(OC)cc(-c2c(-c3cccs3)c3cc(-c4ccc(OC)cc4F)ccc3n2C)c1 | 2.8% | 
48 | Cc1ccc(C)c(S(=O)(=O)N2CCN(CC(=O)Nc3ccc([N+](=O)[O-])cc3)CC2)c1 |  | 14.6 µM (active)

Row | SMILES | activity change, negative = inhibition | Potency
49 | CC(=O)Nc1ccc(S(=O)(=O)NC(C)C(=O)OCCOc2ccc(F)cc2)cc1 (stereo not drawn) | 7.42% | 
50 | CC(=O)N1c2ccc(S(=O)(=O)N3CCCC(C(=O)Nc4ccc(C)cc4C)C3)cc2CC1C (stereo not drawn) | -24.7% | 
51 | COc1ccc(C(=O)N2CCc3cc(OC)c(OC)cc3C2c2cccc([N+](=O)[O-])c2)cc1 (stereo not drawn) | -3.07% | 
52 | CCOC(=O)C1CCCN(C(=O)CSc2nnc3nc(C)cc(C)n23)C1 (stereo not drawn) | 2.07% | 
53 | CC(OC(=O)CNC(=O)c1ccco1)C(=O)Nc1ccc(Cl)cn1 (stereo not drawn) | 24.7% | 
54 | CCCc1cc(=O)[nH]c(SCC(=O)Nc2ccc(C(=O)Nc3ccccc3OC)cc2)n1 | 4.86% | 
55 | O=C(O)CCCn1c(=O)c2cccn2c2ccc(F)cc21 | 13.5% | 
56 | CCCCN(C(=O)c1ccc2ccccc2c1)c1c(N)n(CCCC)c(=O)[nH]c1=O | 0% | 
57 | Cc1ccc(N(Cc2ccccc2O)C(=O)c2ccccc2F)cc1 | -6.48% | 
58 | COc1cccc(/C=C2\Sc3ccc(C(=O)NCC4CCCO4)cc3N(C)C2=O)c1 (stereo not drawn) |  | 20.6 µM (active)
59 | COc1ccc(CCNC(=O)CCc2cn(C)c3ccccc23)c(OC)c1 | -7.21% | 
60 | CCCCc1ccc(NS(=O)(=O)c2cccc(C(=O)N3CCCN(C)CC3)c2)cc1 | 14.4% | 
61 | O=C(NC(Cc1c[nH]c2ccccc12)C(=O)N/N=C/c1ccc(Br)cc1)c1cccs1 (stereo not drawn) |  | 23.1 µM (active)
62 | O=C(N/N=C/C=C/c1ccccc1)C1CC1(c1ccccc1)c1ccccc1 (stereo not drawn) | 3.5% | 
63 | CCOC(=O)c1ccc(Nc2cc(C)nc3nc(C)nn23)cc1 | 2.25% | 
64 | Cc1noc(/C=C/N(C)C)c1S(=O)(=O)N1CCCC(C(=O)NCc2ccco2)C1 (stereo not drawn) | -7.93% | 
65 | CCOC(=O)CC1C(=O)NCCN1c1nc2c(C)cccn2c(=O)c1/C=C1\SC(=S)N(C(C)CC)C1=O (stereo not drawn) |  | 20.6 µM (active)
66 | COc1cccc(C(=O)Nc2nnc(S(=O)(=O)N3CCCCC3)s2)c1 | -4.91% | 
67 | Cc1nn(Cc2ccccc2)c(C)c1CNC(=O)c1ccc(F)c(S(=O)(=O)N2CCOCC2)c1 | -0.807% | 
68 | CC(C)C[C@H](NC(=O)N1CC(=O)Nc2ccccc21)C(=O)N[C@H](Cc1ccccc1)C(=O)O | 10.5% | 
69 | COc1ccc(NS(=O)(=O)c2ccc(Oc3c(C#N)cccc3C#N)cc2)cc1 |  | 2.31 µM (active)
70 | CN(CCC(=O)Nc1cc(S(=O)(=O)N(C)C)ccc1Cl)CC(=O)Nc1ccc(F)cc1 | -5.53% | 
71 | CC(Sc1nnc(-c2ccccc2F)n1C1CC1)C(N)=O (stereo not drawn) | 2.76% | 
72 | COc1ccc(Cl)cc1NC(=O)CN(C)C(=O)c1cc(-c2cccs2)nn1-c1ccccc1 | -10.8% | 

Row | SMILES | activity change, negative = inhibition | Potency
73 | CNS(=O)(=O)c1cccc(C(=O)OCC(=O)N2c3ccccc3NC(=O)C2(C)C)c1 | 2.59% | 
74 | c1csc(CN2CCN(Cc3cccs3)C2c2cccs2)c1 | 12.2% | 
75 | C=CCn1c(SCC(=O)NC(=O)Cc2ccccc2)nc2ccccc2c1=O | 3.04% | 
76 | CC(Cc1cccs1)N(Cc1ccc(Cl)cc1)C(=O)c1ccncc1 (stereo not drawn) | -6.31% | 
77 | O=c1c2c(ncn1Cc1ccccc1)nc1n2CCC1 | 2.62% | 
78 | Cc1cccc(N2CCN(C(C)C(=O)N3CCc4ccccc43)CC2)c1C (stereo not drawn) | -5.67% | 
79 | O=C(COC(=O)CN1C(=O)C2CCCCC2C1=O)Nc1ccc(F)c(F)c1F (stereo not drawn) | 0% | 
80 | COc1ccc(NC(=O)CN(C)CC(=O)Nc2cccc(C(F)(F)F)c2)cc1 | -9.58% | 
81 | COc1ccc(CCNC(=O)COC(=O)c2cc(=O)c3ccccc3o2)cc1 | 10.5% | 
82 | COC(=O)c1ccc(CSc2ccc(S(=O)(=O)N3CCCCC3)cn2)cc1 | 14.1% | 
83 | CCOC(=O)[C@@H]1[C@H]2COc3ccc(Br)cc3[C@H]2N2C(=O)N(c3ccc(C)cc3)C(=O)[C@@]12C | -1.2% | 
84 | CCN(CC)c1ccc(NC(=O)CN2C(=O)NC3(CCc4ccccc43)C2=O)cc1 (stereo not drawn) | 5.28% | 
85 | COc1ccc(-c2cc(C(=O)NCc3ccco3)no2)cc1OC | 23.6% | 
86 | NS(=O)(=O)c1ccc(CCNC(=O)CNC(=O)Cc2ccccc2)cc1 | 1.47% | 
87 | COc1ccc(/C=C2\CCCC3C2=NN(C(=O)c2scnc2C)C3c2ccc(OC)cc2)cc1 (stereo not drawn) |  | 18.4 µM (active)
88 | Cc1cc(C)c(S(=O)(=O)NCC(c2ccc3c(c2)OCO3)N2CCOCC2)c(C)c1 (stereo not drawn) | -0.27% | 
89 | O=C(Nc1ccccc1-c1nnn(CC(=O)N2CCN(c3ccccc3)CC2)n1)c1cccs1 |  | 23.1 µM (active)
90 | CCOc1ccccc1OCC(=O)Nc1ccccc1C(=O)NC1CC1 | -13.3% | 
91 | COc1ccc(S(=O)(=O)NCC(=O)NC2CC2)cc1OC | 3.84% | 
92 | O=C(C1CCCN(S(=O)(=O)c2ccccc2)C1)N1CCN(c2ccc(F)cc2)CC1 (stereo not drawn) |  | 11.6 µM (active)
93 | Cc1ccc2cc(C)c(N3CCN(c4ccc(F)cc4)CC3)nc2c1 | 2.56% | 
